# Measured values published in PubChem BioAssay (EPA / NIEHS).
# Records with an inconclusive call do not appear. Calls of active or inactive are those of the source. The calls were made as follows: active = hit-call score of the fitted dose curve at least 0.9, where 1 is the maximum; inconclusive = response in the unintended direction; inactive = score below 0.9.
# Target: Estrogen receptor (Homo sapiens) (UniProt P03372)
# Test: OT_ER_ERaERa_0480: Odyssey Thera (OT) 8-hour HEK293T Protein-Complementation Assay for Estrogen Receptor-alpha/-alpha Homodimer (AID 2283351);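 also: rise in fluorescence from reassembled reporter fragments on ERα LBD homodimer in nucleus or whole cell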
# Outline: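 The readout is complementation of fragments fused to the human ER alpha ligand-binding domain (aa 310-547), stably expressed in HEK293T cells. After 8 h of exposure, the increase in nuclear/cytoplasmic fluorescence was measured by laser scanning cytometry and fitted relative to DMSO.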
# Sequence of Estrogen receptor (Homo sapiens) (P03372 whole entry, looked up, the tested form may be a part): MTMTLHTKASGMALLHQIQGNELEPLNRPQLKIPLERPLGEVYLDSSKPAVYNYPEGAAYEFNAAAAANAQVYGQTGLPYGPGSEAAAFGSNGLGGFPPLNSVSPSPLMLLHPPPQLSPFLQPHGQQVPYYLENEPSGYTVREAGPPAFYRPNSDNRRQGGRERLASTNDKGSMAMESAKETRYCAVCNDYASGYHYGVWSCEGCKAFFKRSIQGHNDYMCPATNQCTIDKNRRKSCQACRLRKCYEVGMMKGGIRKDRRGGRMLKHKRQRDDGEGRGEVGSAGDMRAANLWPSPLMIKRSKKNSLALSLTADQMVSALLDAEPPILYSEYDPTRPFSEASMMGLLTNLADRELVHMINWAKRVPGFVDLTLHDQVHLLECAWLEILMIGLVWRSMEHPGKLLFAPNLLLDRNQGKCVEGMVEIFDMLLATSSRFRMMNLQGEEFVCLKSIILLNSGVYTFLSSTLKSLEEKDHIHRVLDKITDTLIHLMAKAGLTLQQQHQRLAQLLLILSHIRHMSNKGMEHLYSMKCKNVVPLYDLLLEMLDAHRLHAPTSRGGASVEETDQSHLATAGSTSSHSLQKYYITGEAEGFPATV
row,Structure (SMILES),outcome
1,Cc1cc(C2CC2)nc(Nc2ccccc2)n1,inactive
2,CCCCOC(=O)[C@@H](C)Oc1ccc(Oc2ccc(C#N)cc2F)cc1,inactive
3,CSc1nc(NC(C)C)nc(NC(C)C)n1,inactive
4,COP(=O)(OC)OC(Br)C(Cl)(Cl)Br (configuration not stated),inactive

# Target: T1, Estrogen receptor (Homo sapiens) + Estrogen receptor beta (Homo sapiens) (UniProt P03372+Q92731)
# Test: OT_ER_ERaERb_0480: Odyssey Thera (OT) 8-hour HEK293T Protein-Complementation Assay for Estrogen Receptor-alpha/-beta Heterodimer (AID 2283352)
# Outline: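 Compound added to HEK293T cells carrying split-reporter-tagged ER-alpha and ER-beta LBDs, incubated 8 hours, then imaged by laser scanning cytometer. Signal rise in nucleus, or nucleus and cytoplasm, over vehicle was fitted in the positive direction.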
# T1 sequence (P03372 whole entry, looked up): as the sequence (P03372 whole entry, looked up, the tested form may be a part) above
# T1 sequence (Q92731 whole entry, looked up): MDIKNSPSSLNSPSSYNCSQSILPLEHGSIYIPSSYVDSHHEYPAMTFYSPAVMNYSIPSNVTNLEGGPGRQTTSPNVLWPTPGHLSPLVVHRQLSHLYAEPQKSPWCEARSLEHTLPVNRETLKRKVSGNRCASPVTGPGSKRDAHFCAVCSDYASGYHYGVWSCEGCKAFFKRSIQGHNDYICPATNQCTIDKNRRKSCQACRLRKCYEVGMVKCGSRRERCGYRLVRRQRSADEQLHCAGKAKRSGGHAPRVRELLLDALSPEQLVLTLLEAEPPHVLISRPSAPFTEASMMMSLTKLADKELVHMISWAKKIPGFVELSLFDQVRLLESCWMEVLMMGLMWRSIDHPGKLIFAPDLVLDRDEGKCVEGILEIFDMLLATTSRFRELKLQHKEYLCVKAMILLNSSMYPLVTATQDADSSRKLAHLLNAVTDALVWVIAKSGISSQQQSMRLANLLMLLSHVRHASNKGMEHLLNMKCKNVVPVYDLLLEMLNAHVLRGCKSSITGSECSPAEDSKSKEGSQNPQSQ
row,Structure (SMILES),outcome
1,Cc1cc(C2CC2)nc(Nc2ccccc2)n1,inactive
2,CCCCOC(=O)[C@@H](C)Oc1ccc(Oc2ccc(C#N)cc2F)cc1,inactive
3,CSc1nc(NC(C)C)nc(NC(C)C)n1,inactive

# Target: Androgen Receptor/SRC-1 Co-activator, AR (gene 367) (UniProt P10275)
# Test: OT_AR_ARSRC1_0960: Odyssey Thera (OT) 16-hour HEK293T Protein-Complementation Assay for Androgen Receptor/SRC-1 Co-activator (AID 2283353);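 also: actives raise the signal above DMSO so potency reflects increased AR and SRC-1 complex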
# Outline: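 HEK293T cells stably expressing AR and SRC-1 fused to Venus YFP fragments, imaged 16 h after dosing. Nuclear/cytoplasmic fluorescence ratio at 488 nm from at least 400 cells per image; gain of signal relative to DMSO.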
# Sequence of Androgen Receptor/SRC-1 Co-activator, AR (gene 367) (P10275 whole entry, looked up): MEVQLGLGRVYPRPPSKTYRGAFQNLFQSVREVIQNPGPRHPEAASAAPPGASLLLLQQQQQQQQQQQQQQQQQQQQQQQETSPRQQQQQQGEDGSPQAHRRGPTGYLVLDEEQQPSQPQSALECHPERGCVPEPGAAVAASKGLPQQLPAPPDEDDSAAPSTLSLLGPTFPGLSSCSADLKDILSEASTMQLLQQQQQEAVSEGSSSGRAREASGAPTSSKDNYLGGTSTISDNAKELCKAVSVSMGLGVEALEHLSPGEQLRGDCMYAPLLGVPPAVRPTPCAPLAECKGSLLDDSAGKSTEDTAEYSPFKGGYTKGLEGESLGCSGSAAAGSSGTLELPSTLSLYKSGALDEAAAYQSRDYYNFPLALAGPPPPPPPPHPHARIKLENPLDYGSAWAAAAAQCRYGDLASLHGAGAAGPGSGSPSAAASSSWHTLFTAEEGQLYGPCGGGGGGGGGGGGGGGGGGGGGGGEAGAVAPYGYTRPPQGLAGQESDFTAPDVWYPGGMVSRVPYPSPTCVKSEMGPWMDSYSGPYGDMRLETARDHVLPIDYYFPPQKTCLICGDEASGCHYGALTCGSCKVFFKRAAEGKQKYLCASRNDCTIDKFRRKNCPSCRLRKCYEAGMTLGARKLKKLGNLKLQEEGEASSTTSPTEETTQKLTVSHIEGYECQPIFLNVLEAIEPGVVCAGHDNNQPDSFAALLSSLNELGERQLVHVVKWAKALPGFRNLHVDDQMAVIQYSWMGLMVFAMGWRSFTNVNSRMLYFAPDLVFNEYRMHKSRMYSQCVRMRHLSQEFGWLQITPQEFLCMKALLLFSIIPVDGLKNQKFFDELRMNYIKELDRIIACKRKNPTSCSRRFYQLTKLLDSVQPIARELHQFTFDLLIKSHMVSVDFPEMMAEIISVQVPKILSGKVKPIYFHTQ
Structure (SMILES),outcome,AC50
C[N+]1(C)CCCCC1,inactive,
Cc1nn(-c2cc(NS(C)(=O)=O)c(Cl)cc2Cl)c(=O)n1C(F)F,inactive,
CC(C)=CC1C(C(=O)OCN2C(=O)C3=C(CCCC3)C2=O)C1(C)C (configuration not stated),,78.6 µM (active)
CCC(=O)Nc1ccc(Cl)c(Cl)c1,inactive,
CCc1cccc(CC)c1N(COC)C(=O)CCl,,32 µM (active)
CCCOc1nn(C(=O)NS(=O)(=O)c2ccccc2C(=O)OC)c(=O)n1C,inactive,
CCOP(=O)(NC(C)C)Oc1ccc(SC)c(C)c1 (configuration not stated),inactive,
CCOC(=O)COc1cc(-c2nn(C)c(OC(F)F)c2Cl)c(F)cc1Cl,inactive,
COP(=O)(OC)OC(Br)C(Cl)(Cl)Br (configuration not stated),,32.5 µM (active)
O=c1ccc(=O)[nH][nH]1,inactive,

# Target: Androgen Receptor/SRC-1 Co-activator, AR (gene 367) (UniProt P10275)
# Test: OT_AR_ARSRC1_0480: Odyssey Thera (OT) 8-hour HEK293T Protein-Complementation Assay for Androgen Receptor/SRC-1 Co-activator (AID 2283354);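 also: hits raise the complementation signal above DMSO so AC50 marks enhancers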
# Outline: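 Measures AR/SRC-1 binding by Venus YFP fragment complementation in HEK293T stable lines at 8 h post-dose. Imaging quantifies the 488nm nucleus/cytoplasm ratio in ≥400 cells; DMSO defines baseline.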
Structure (SMILES),outcome,AC50
Cc1nn(-c2cc(NS(C)(=O)=O)c(Cl)cc2Cl)c(=O)n1C(F)F,inactive,
CC(C)=CC1C(C(=O)OCN2C(=O)C3=C(CCCC3)C2=O)C1(C)C (configuration not stated),,77.5 µM (active)
CCC(=O)Nc1ccc(Cl)c(Cl)c1,inactive,
CCc1cccc(CC)c1N(COC)C(=O)CCl,inactive,
CCCOc1nn(C(=O)NS(=O)(=O)c2ccccc2C(=O)OC)c(=O)n1C,inactive,
CCOP(=O)(NC(C)C)Oc1ccc(SC)c(C)c1 (configuration not stated),inactive,
CCOC(=O)COc1cc(-c2nn(C)c(OC(F)F)c2Cl)c(F)cc1Cl,inactive,
COP(=O)(OC)OC(Br)C(Cl)(Cl)Br (configuration not stated),inactive,
O=c1ccc(=O)[nH][nH]1,inactive,

# Target: T1, Estrogen receptor (Homo sapiens) + Estrogen receptor beta (Homo sapiens)
# Test: OT_ER_ERaERb_1440: Odyssey Thera (OT) 24-hour HEK293T Protein-Complementation Assay for Estrogen Receptor-alpha/-beta Homodimer (AID 2283356);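 also: heteromer of ER alpha and ER beta binding domains; hits raise reporter fluorescence and both agonists and antagonists give an increase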
# Outline: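 Stable HEK293T PCA line, ERα LBD 310-547 + ERβ LBD 263-489 fused to reporter fragments; 24 h treatment; fluorescence read by laser scanning cytometry; positive fitting direction relative to DMSO.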
Structure (SMILES),AC50,outcome
Cc1cc(C2CC2)nc(Nc2ccccc2)n1,40 µM (active),
CCCCOC(=O)[C@@H](C)Oc1ccc(Oc2ccc(C#N)cc2F)cc1,,inactive
CSc1nc(NC(C)C)nc(NC(C)C)n1,,inactive
CCc1cccc(CC)c1N(COC)C(=O)CCl,,inactive
COP(=O)(OC)OC(Br)C(Cl)(Cl)Br (configuration not stated),,inactive

# Target: Estrogen receptor beta (Homo sapiens) (UniProt Q92731)
# Test: OT_ER_ERbERb_0480: Odyssey Thera (OT) 8-hour HEK293T Protein-Complementation Assay for Estrogen Receptor-beta/-beta Homodimer (AID 2283357);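 also: active means signal gain over DMSO baseline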
# Outline: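 Cells (HEK293T, stable ER-beta LBD PCA pair) are treated 8 hours, fixed and Draq5-stained; signal is fluorescence intensity increase relative to vehicle, fitted in the gain direction.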
# Sequence of Estrogen receptor beta (Homo sapiens) (Q92731 whole entry, looked up): as the sequence (Q92731 whole entry, looked up) above
Structure (SMILES),outcome,AC50
Nc1nc(N)nc(NC2CC2)n1,inactive,
COP(=O)(NC(C)=O)SC (configuration not stated),inactive,
O=C(O)c1cc(Oc2ccc(C(F)(F)F)cc2Cl)ccc1[N+](=O)[O-],inactive,
C[N+]1(C)CCCCC1,inactive,
CC(=NC#N)N(C)Cc1ccc(Cl)nc1,inactive,
CCOP(=S)(OCC)OC(Cl)C(Cl)(Cl)Cl (configuration not stated),,38.6 µM (active)
Cc1cc(C2CC2)nc(Nc2ccccc2)n1,,50 µM (active)
CCCCOC(=O)[C@@H](C)Oc1ccc(Oc2ccc(C#N)cc2F)cc1,inactive,
CCCCN(CC)c1c([N+](=O)[O-])cc(C(F)(F)F)cc1[N+](=O)[O-],inactive,
CC(Oc1cccc(Cl)c1)C(=O)O (configuration not stated),inactive,
CCCCSP(=O)(SCCCC)SCCCC,inactive,
CSc1nc(NC(C)C)nc(NC(C)C)n1,inactive,
CN(C)NC(=O)CCC(=O)O,,50 µM (active)
CNC(=O)ON=C(C)SC,inactive,
COc1cccc(C(=O)NN(C(=O)c2cc(C)cc(C)c2)C(C)(C)C)c1C,inactive,
CCOP(=O)(NC(C)C)Oc1ccc(SC)c(C)c1 (configuration not stated),inactive,
CC1=NNC(=O)N(/N=C/c2cccnc2)C1,inactive,
CCNc1nc(Cl)nc(NC(C)(C)C#N)n1,inactive,
CSC1=N[C@@](C)(c2ccccc2)C(=O)N1Nc1ccccc1,inactive,
CCC(=NOC/C=C/Cl)C1=C(O)CC(C2CCOCC2)CC1=O (configuration not stated),inactive,

# Target: Retinoic acid receptor alpha (Homo sapiens) (UniProt P10276)
# Test: NVS_NR_hRAR_Antagonist: NovaScreen (NVS) Nuclear Receptor Binding Assay for human Retinoic Acid Alpha Receptor Antagonism (RAR) (AID 2283358)
# Outline: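 TR-FRET, cell-free, antagonist format; 2 h incubation after dosing; DMSO = baseline; signal loss fitted; 25 uM duplicate primary, then conc. series.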
# Sequence of Retinoic acid receptor alpha (Homo sapiens) (P10276 whole entry, looked up): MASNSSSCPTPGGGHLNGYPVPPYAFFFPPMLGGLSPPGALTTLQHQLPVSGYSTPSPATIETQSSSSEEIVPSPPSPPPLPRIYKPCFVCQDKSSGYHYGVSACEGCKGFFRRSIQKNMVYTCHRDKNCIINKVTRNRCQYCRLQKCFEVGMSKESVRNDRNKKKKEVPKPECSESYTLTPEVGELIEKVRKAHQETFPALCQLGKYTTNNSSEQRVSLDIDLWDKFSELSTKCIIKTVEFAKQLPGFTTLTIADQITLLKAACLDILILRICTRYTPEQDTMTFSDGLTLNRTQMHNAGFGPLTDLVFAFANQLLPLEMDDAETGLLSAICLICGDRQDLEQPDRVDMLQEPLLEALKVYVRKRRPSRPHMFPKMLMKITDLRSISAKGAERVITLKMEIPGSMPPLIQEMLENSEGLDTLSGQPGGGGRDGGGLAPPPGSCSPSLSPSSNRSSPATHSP
row,Structure (SMILES),outcome
1,Cc1cc(C2CC2)nc(Nc2ccccc2)n1,inactive
2,COP(=O)(OC)C(O)C(Cl)(Cl)Cl (configuration not stated),inactive
3,CCCCN(CC)c1c([N+](=O)[O-])cc(C(F)(F)F)cc1[N+](=O)[O-],inactive
4,COc1cccc(C(=O)NN(C(=O)c2cc(C)cc(C)c2)C(C)(C)C)c1C,inactive
5,CCOP(=O)(NC(C)C)Oc1ccc(SC)c(C)c1 (configuration not stated),inactive
6,CC1=NNC(=O)N(/N=C/c2cccnc2)C1,inactive
7,S=C1NCCN1,inactive

# Target: human Thyroid Receptor Alpha (TRa), THRA (gene 7067) (UniProt P10827)
# Test: NVS_NR_hTRa_Antagonist: NovaScreen (NVS) Nuclear Receptor Binding Assay for human Thyroid Receptor Alpha Antagonism (TRa) (AID 2283362);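 also: activity is loss of signal relative to DMSO baseline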
# Outline: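 Extracted protein, cell-free; 1 h incubation after dosing; AlphaLISA chemiluminescence binding readout. DMSO = baseline/neg ctrl; signal loss = activity. Primary: duplicate, 25 uM; secondary: conc. series on actives.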
# Sequence of human Thyroid Receptor Alpha (TRa), THRA (gene 7067) (P10827 whole entry, looked up): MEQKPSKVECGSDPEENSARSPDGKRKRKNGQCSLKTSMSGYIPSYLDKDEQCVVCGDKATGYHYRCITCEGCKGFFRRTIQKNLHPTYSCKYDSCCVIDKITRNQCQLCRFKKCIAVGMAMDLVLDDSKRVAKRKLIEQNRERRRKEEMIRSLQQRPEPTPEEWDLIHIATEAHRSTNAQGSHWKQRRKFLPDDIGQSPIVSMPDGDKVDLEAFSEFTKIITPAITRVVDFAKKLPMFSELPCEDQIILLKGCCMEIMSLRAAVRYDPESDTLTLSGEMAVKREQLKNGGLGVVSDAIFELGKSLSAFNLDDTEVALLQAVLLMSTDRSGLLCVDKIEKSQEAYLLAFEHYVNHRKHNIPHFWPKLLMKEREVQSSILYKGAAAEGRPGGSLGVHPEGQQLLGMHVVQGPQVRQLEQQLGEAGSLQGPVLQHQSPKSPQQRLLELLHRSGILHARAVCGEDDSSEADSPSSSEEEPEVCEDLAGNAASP
Structure (SMILES),outcome,AC50
CN(C)[C@@H]1C(=O)C(C(N)=O)=C(O)[C@@]2(O)C(=O)C3=C(O)c4c(O)cccc4[C@@](C)(O)[C@H]3[C@H](O)[C@@H]12,inactive,
CCc1cnc(C2=NC(C)(C(C)C)C(=O)N2)c(C(=O)O)c1 (configuration not stated),,17.7 µM (active)
CCCCN(CC)c1c([N+](=O)[O-])cc(C(F)(F)F)cc1[N+](=O)[O-],inactive,
S=C1NCCN1,inactive,
